# From PubChem BioAssay
# Where “and” joins values, the source holds several entries; their conditions need not be identical. Identical values can stand only once. Results filed as inconclusive are left out. More than one record can exist for a structure, and the calls need not agree. Calls of active or inactive are those of the source. Unless noted, no cut-off is given here; in the data, nearly all actives have AC50 up to about 26 µM.
# Experiments:
# [1] = viability loss in pontine glioma line – cell-based, SU-DIPG-XVII, MIPE5.0, CellTiter-Glo, qHTS, dose response (AID 1347060); conditions: CellTiter-Glo ATP luminescence;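 for AC50: cells exposed to compound for 48 hours before viability readout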
# [2] = viability loss in pontine glioma line – cell-based, SU-DIPG-XXV, MIPE5.0, CellTiter-Glo, qHTS, dose response (AID 1347065); conditions: CellTiter-Glo ATP luminescence;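 note: cells exposed to compound for 48 hours before ATP readout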
# [3] = growth inhibition of DIPG cells – cell-based, MIPE4.0 library, CellTiter-Glo luminescence, qHTS (AID 1347066; cut-off not given, nearly all actives have AC50 up to about 30 µM;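 note: cells exposed to compound for 48 hours before readout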); conditions: SU-DIPG-VI viability, CellTiter-Glo ATP luminescence
# [4] = JHH-DIPG-1 glioma cell viability, MIPE5.0 library, CellTiter-Glo luminescence, qHTS (AID 1347067); conditions: JHH-DIPG-1 glioma viability, CellTiter-Glo ATP luminescence;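 note: cells exposed to compound for 48 hours before readout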
# [5] = viability loss with induced miR-34 in A549 – imaging, A549 dox-inducible miR-34, nuclei and caspase counts, primary screen (AID 1347080;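 active = compounds whose cell count with miR-34 switched on is under 0.7 times the count with it off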); conditions: A549 miR-34 inducible, Hoechst nuclei count, 48 h
# [6] = MELAS cybrid and Rieske KO viability enhancers – cell-based, MELAS cybrids, Rieske KO mouse fibroblasts, CellTiter-Glo, primary screen (AID 1508586;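 active = mean z-score across replicates of 1.96 or higher in either the MELAS or the Rieske mutant cell line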;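 note: z relative to plate mean and SD of compound and empty wells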); conditions: low glucose
# [7] = growth inhibition of DIPG cells – cell-based, MIPE5.0 library, qHTS (AID 1347068; cut-off not given, nearly all actives have IC50 up to about 30 µM;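 for IC50: cells exposed to compound for 48 hours before viability readout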); conditions: SU-DIPG-XXV viability
# [8] = liver-stage malaria parasite load reduction – cell-based, known kinase inhibitor set, luminescence, hepatoma host viability (AID 624392; call rule not given here;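 note: infected cells incubated roughly two days before readout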); conditions: Plasmodium liver stage in hepatoma cells, luciferase luminescence, concentration not given here; liver cell % of control: measured here: host liver cell viability; parasite % of control: stronger effect = lower value
# [9] = compounds altering HSF1 focus formation in cells – imaging, Selleck Cancer Library (AID 1347162; in the data active = plate-normalised HSF1 focus index below about 0.46); conditions: human cells, HSF1 nuclear foci imaging, at 10 µM; SSMD: measured here: HSF1 foci SSMD mean; cell count: measured here: cell number; plate-normalised HSF1 focus index: stronger effect = lower value
# [10] = drug combination growth inhibition, ovarian cancer – cell-based, oncology-focused library, rucaparib conditional, profiling panel (AID 1508598;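 active = normalized viability below 100% at a tested concentration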); conditions: patient-derived ovarian cancer cells, CellTiter-Glo viability, 144 h, stronger effect = lower value
# [11] = stronger effect = lower value, cell number ratio, induced over uninduced
# [12] = measured here: relative caspase fold change +Dox/-Dox
# [13] = measured here: total cells with miR-34 induction, stronger effect = lower value
# [14] = measured here: total cells without miR-34 induction
# [15] = MELAS cybrid survival, CellTiter-Glo 48 h, stronger effect = higher value
# [16] = Rieske KO mouse fibroblast survival, CellTiter-Glo 72 h
smiles,measurement,setting,value
CCS(=O)(=O)N1CC(CC#N)(n2cc(-c3ncnc4[nH]ccc34)cn2)C1,AC50,[1],18.6 µM (active)
same,AC50,[2],18.6 µM (active)
same,outcome,[3],inactive
same,outcome,[4],inactive
same,fold change,[5]; [11],0.973 (inactive)
same,fold change,[5]; [12],0.869
same,cell count,[5]; [13],8770
same,cell count,[5]; [14],9020
same,z-score,[6]; [15],-0.48 (inactive)
same,z-score,[6]; [16],0.0326
Cc1c(F)cc(C(=O)NC2CC2)cc1-c1c(F)cn2c(C(C)(C)C)nnc2c1F,outcome,[1],inactive
same,outcome,[2],inactive
same,outcome,[4],inactive
same,outcome,[7],inactive
CN1CCN(C(=O)[C@H]2[C@@H](C(=O)O)[C@H]3CC[C@@H]2O3)CC1,outcome,[1],inactive
same,outcome,[2],inactive
same,outcome,[4],inactive
same,outcome,[7],inactive
O=C(Nc1nccs1)C(c1cc(F)ccc1O)N1Cc2ccccc2C1=O (centres undefined),outcome,[1],inactive
same,outcome,[2],inactive
same,outcome,[4],inactive
same,outcome,[7],inactive
COc1c(C)cc(NC(=O)c2nn(Cc3ccc(F)cc3)c3c2CN(C(=O)c2ccc[nH]2)C[C@]3(C)C(N)=O)cc1C,outcome,[1],inactive
same,outcome,[2],inactive
same,outcome,[4],inactive
CC[C@H](NC(=O)[C@H](CS(=O)(=O)CC1CC1)N[C@@H](c1ccc(F)cc1)C(F)(F)F)C(=O)C(=O)NC1CC1,outcome,[1],inactive
same,outcome,[2],inactive
same,outcome,[4],inactive
Cc1cnc(NC(=O)c2cc(Oc3cnc(C(=O)N(C)C)nc3)c3cc(C)oc3c2)cn1,outcome,[1],inactive
same,outcome,[2],inactive
same,outcome,[4],inactive
same,outcome,[7],inactive
COc1ccc(S(=O)(=O)N[C@@H](CNc2nc(C)nc(N3CCC(c4ccc5c(n4)NCCC5)CC3)c2C)C(=O)O)cc1,outcome,[1],inactive
same,outcome,[2],inactive
same,outcome,[4],inactive
same,outcome,[7],inactive
NC(=O)[C@H]1CCS[C@@H]2C[C@]3(CCCN3C(=O)Cc3ccc(NC(=O)COc4ccc(Cl)cc4Cl)cc3)C(=O)N12,AC50,[1],4.17 µM (active)
same,AC50,[2],10.5 µM (active)
same,AC50,[4],16.6 µM (active)
CO[C@@H]1C(N(C)C(=O)c2ccccc2)C[C@H]2O[C@]1(C)n1c3ccccc3c3c4c(c5c6ccccc6n2c5c31)C(=O)NC4=O (some centres undefined),AC50,[1],0.934 µM (active)
same,AC50,[2],0.934 µM (active)
same,outcome,[3],inactive
CC(C)(CO)n1cc(C(=O)c2cncc(NC(=O)Cc3ccc(Cl)cn3)c2)c2cnc(N)nc21,outcome,[1],inactive
same,outcome,[2],inactive
same,outcome,[4],inactive
same,outcome,[7],inactive
Nc1cc(COc2c(Cl)cc(C[C@H](N)C(=O)O)cc2Cl)c2oc(-c3ccccc3)nc2c1,outcome,[1],inactive
same,outcome,[2],inactive
same,outcome,[4],inactive
same,outcome,[7],inactive
CCc1ccc2nc(Nc3cc(Cc4ccccc4)nc(NC4CCC(O)CC4)n3)sc2c1 (centres undefined),AC50,[1],26.3 µM (active)
same,AC50,[2],18.6 µM (active)
same,AC50,[4],20.9 µM (active)
same,outcome,[7],inactive
COc1cccc(-c2c(C)n(Cc3c(F)cccc3C(F)(F)F)c(=O)n(C[C@H](NCCCC(=O)O)c3ccccc3)c2=O)c1F,outcome,[1],inactive
same,outcome,[2],inactive
same,outcome,[4],inactive
same,outcome,[7],inactive
O=C(Nc1cccc(Cl)c1)Nc1ncc(CCNc2ncnc3ccsc23)s1,liver cell % of control,[8],68.4% and 82.5% and 102%
same,parasite % of control,[8],0.394% (inactive) and 0.318% (inactive) and 0.473% (active)
same,AC50,[1],0.0166 µM (active)
same,AC50,[2],0.525 µM (active)
same,AC50,[4],16.6 µM (active)
same,IC50,[7],11.8 µM (active)
same,fold change,[5]; [11],1.06 (inactive)
same,fold change,[5]; [12],1.09
same,cell count,[5]; [13],2320
same,cell count,[5]; [14],2200
same,SSMD,[9],1.43
same,cell count,[9],7300
same,plate-normalised HSF1 focus index,[9],1.08 (inactive)
same,z-score,[6]; [15],-0.144 (inactive)
same,z-score,[6]; [16],-1.82
same,viability,"[10]; at 0.000305 µM, OCI-C5x cells, with rucaparib 10 µM, 100% = cells with rucaparib alone",108% (inactive)
same,viability,"[10]; at 0.000305 µM, OCI-C5x cells, without rucaparib",107% (inactive)
same,viability,"[10]; at 0.000305 µM, OCI-P5x cells, with rucaparib 20 µM, 100% = cells with rucaparib alone",122% (inactive)
same,viability,"[10]; at 0.000305 µM, OCI-P5x cells, without rucaparib",122% (inactive)
same,viability,"[10]; at 0.00122 µM, OCI-C5x cells, with rucaparib 10 µM, 100% = cells with rucaparib alone",98.1% (active)
same,viability,"[10]; at 0.00122 µM, OCI-C5x cells, without rucaparib",97.4% (active)
same,viability,"[10]; at 0.00122 µM, OCI-P5x cells, with rucaparib 20 µM, 100% = cells with rucaparib alone",115% (inactive)
same,viability,"[10]; at 0.00122 µM, OCI-P5x cells, without rucaparib",94.7% (active)
same,viability,"[10]; at 0.00488 µM, OCI-C5x cells, with rucaparib 10 µM, 100% = cells with rucaparib alone",95.1% (active)
same,viability,"[10]; at 0.00488 µM, OCI-C5x cells, without rucaparib",96.5% (active)
same,viability,"[10]; at 0.00488 µM, OCI-P5x cells, with rucaparib 20 µM, 100% = cells with rucaparib alone",112% (inactive)
same,viability,"[10]; at 0.00488 µM, OCI-P5x cells, without rucaparib",91.7% (active)
same,viability,"[10]; at 0.0195 µM, OCI-C5x cells, with rucaparib 10 µM, 100% = cells with rucaparib alone",112% (inactive)
same,viability,"[10]; at 0.0195 µM, OCI-C5x cells, without rucaparib",109% (inactive)
same,viability,"[10]; at 0.0195 µM, OCI-P5x cells, with rucaparib 20 µM, 100% = cells with rucaparib alone",99.4% (active)
same,viability,"[10]; at 0.0195 µM, OCI-P5x cells, without rucaparib",85.1% (active)
same,viability,"[10]; at 0.0781 µM, OCI-C5x cells, with rucaparib 10 µM, 100% = cells with rucaparib alone",91.8% (active)
same,viability,"[10]; at 0.0781 µM, OCI-C5x cells, without rucaparib",109% (inactive)
same,viability,"[10]; at 0.0781 µM, OCI-P5x cells, with rucaparib 20 µM, 100% = cells with rucaparib alone",99.1% (active)
same,viability,"[10]; at 0.0781 µM, OCI-P5x cells, without rucaparib",85.1% (active)
same,viability,"[10]; at 0.313 µM, OCI-C5x cells, with rucaparib 10 µM, 100% = cells with rucaparib alone",91.9% (active)
same,viability,"[10]; at 0.313 µM, OCI-C5x cells, without rucaparib",103% (inactive)
same,viability,"[10]; at 0.313 µM, OCI-P5x cells, with rucaparib 20 µM, 100% = cells with rucaparib alone",96.5% (active)
same,viability,"[10]; at 0.313 µM, OCI-P5x cells, without rucaparib",81.4% (active)
same,viability,"[10]; at 1.25 µM, OCI-C5x cells, with rucaparib 10 µM, 100% = cells with rucaparib alone",94.3% (active)
same,viability,"[10]; at 1.25 µM, OCI-C5x cells, without rucaparib",108% (inactive)
same,viability,"[10]; at 1.25 µM, OCI-P5x cells, with rucaparib 20 µM, 100% = cells with rucaparib alone",97.9% (active)
same,viability,"[10]; at 1.25 µM, OCI-P5x cells, without rucaparib",88.4% (active)
same,viability,"[10]; at 5 µM, OCI-C5x cells, with rucaparib 10 µM, 100% = cells with rucaparib alone",170% (inactive)
same,viability,"[10]; at 5 µM, OCI-C5x cells, without rucaparib",150% (inactive)
same,viability,"[10]; at 5 µM, OCI-P5x cells, with rucaparib 20 µM, 100% = cells with rucaparib alone",51.5% (active)
same,viability,"[10]; at 5 µM, OCI-P5x cells, without rucaparib",61.4% (active)
CC(=O)N1CCN(c2ccc(NC(=O)Cc3cnc(-c4ccnc(F)c4)c(C)c3)nc2)CC1,outcome,[1],inactive
same,outcome,[2],inactive
same,outcome,[4],inactive
same,outcome,[7],inactive
Cc1ccc(-c2nn(C(C)(C)CNC(=O)c3ccncc3)c3ncnc(N)c23)cc1,AC50,[1],10.5 µM (active)
same,AC50,[2],13.2 µM (active)
same,AC50,[4],13.2 µM (active)
same,IC50,[7],14.8 µM (active)
O=C(Cc1ccccc1)Nc1nnc(CCSCCc2nnc(NC(=O)Cc3ccccc3)s2)s1,outcome,[1],inactive
same,AC50,[2],11.8 µM (active)
same,AC50,[4],14.8 µM (active)
same,outcome,[7],inactive
COCCNCc1ccc(-c2cc3nccc(Oc4ccc(NC(=S)NC(=O)Cc5ccc(F)cc5)cc4F)c3s2)nc1,AC50,[1],7.42 µM (active)
same,AC50,[2],4.17 µM (active)
same,AC50,[4],7.42 µM (active)
same,IC50,[7],9.34 µM (active)
C[C@]1(C(=O)N(CCCC(=O)O)Cc2cccc(Cl)c2)CCN1C(=O)c1csc2ccccc12,outcome,[1],inactive
same,outcome,[2],inactive
same,outcome,[4],inactive
same,outcome,[7],inactive
CCCS(=O)(=O)c1nc(NC2CC2)cc(-c2ccc3c(ccn3C3CC(C)(C)NC(C)(C)C3)c2)n1,AC50,[1],3.93 µM (active)
same,AC50,[2],2.78 µM (active)
same,AC50,[4],2.78 µM (active)
same,IC50,[7],3.12 µM (active)
